Screens from PubChem BioAssay.
Shown are actives, neighbours in structure and some others; about 4.7% of the full set was active somewhere.
HSF-1 act – HSF-1 activators, primary screen, NIH3T3-HGL cells, MG132 stress, luminescence, single point | NIH3T3-HGL HSF-1 luciferase reporter, 8 h; 100% = twice DMSO control signal | activation, % at 9 µM | 300,000 tested, 1.7% active;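 active = mean replicate activation of at least 50% with a set share of replicates each reaching 50%; inconclusive = only one of those two conditions met; inactive = mean below 50% and too few replicates reaching it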;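 also: 0% = median of the neutral control wells and 100% = twice that signal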
TROY signal inh – inhibitors of TROY-driven NF-kB signaling, primary screen, Q293 LMP1-TROYcd cells, NF-kB luciferase, uHTS. Q293 LMP1-TROYcd NF-kB luciferase reporter, 4 h. inhibition, % at 10 µM. 360,000 tested, 0.98% active. AID 1347056, 2019;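 active = compounds whose plate-normalised and pattern-corrected inhibition of the luciferase reporter signal at the single screening dose is 50% or more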
TWEAK-Fn14 inh – inhibitors of TWEAK-Fn14 signaling, primary screen, luciferase reporter cells, uHTS; 360,000 tested, 2% active; inhibition, % at 10 µM; TWEAK-stimulated Fn14 reporter cells, luciferase luminescence, 8 h; in the data active = inhibition above about 50%
LMP1 NFkB inh – EBV LMP1-driven NF-kappaB luciferase reporter inhibitors, primary screen, cell-based, luminescence, single point; LMP1-induced NF-kappaB luciferase reporter cells; 350,000 tested, 0.69% active; inhibition, % at 12.5 µM; AID 504558, 2011; in the data active = inhibition above about 41%; inconclusive = no clear call, values can overlap the other calls;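 also: 0% = neutral control wells and 100% = reference inhibitor control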
HSF1 inhib – HSF1 inhibitors in luciferase reporter cells, primary screen, cell-based, NIH3T3, luminescence; NIH3T3-HGL HSE-luciferase, MG132-induced, luminescence 8 h; hits give low values; activity change, negative = inhibition, % at 7.5 µM (by protocol); 300,000 tested, 0.77% active;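 active = more than half of replicate wells show activity change below -50%, luminescence cut by over half; inconclusive = some wells, but at most half, below -50%; inactive = no replicate well below -50%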;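 also: luciferase reports HSF-1 transcriptional activity via heat shock element; 0% = median of DMSO wells and -100% = zero luminescence signal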
HSP90 refold inh – HSP90 inhibitors, primary screen, cell lysate, luminescence; 290,000 tested, 0.91% active; Rabbit reticulocyte lysate, luciferase refolding luminescence, 3 h; inhibition, % at 5.6 µM;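 active = inhibition above the screen-wide mean plus 3 SD, computed separately per campaign, cut at about 16% in these data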;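 also: 0% = DMSO wells and 100% = 60 µM geldanamycin wells; inhibitors lower the luminescence because luciferase stays unfolded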
* hit, by the source's call; ? = inconclusive; . = no result shown.

SMILES	HSF-1 act	TROY signal inh	TWEAK-Fn14 inh	LMP1 NFkB inh	HSF1 inhib	HSP90 refold inh
COC(=O)c1ccc(C(=O)OC)c(NC(=O)C(C)(C)C)c1	67*	1	18	-4	21	5
COc1cc(Cn2c3ccc(NC(=S)NCc4ccc(C)cc4)cc3c(=O)n2C)ccc1F	.	58*	73*	.	.	.
COc1ccc(CNC(=O)CN(Cc2ccccc2)C(=O)CCC(=O)Nc2nccs2)cc1	70*	-8	-4	-4	24	3
CCOC(=O)CSc1nc2c(sc(=S)n2Cc2ccco2)c(=O)n1-c1ccc(F)cc1	80*	13	-6	2	41	1
COc1ccc(C)cc1N=Nc1ccc(O)c2ncccc12	-30	0	-103	86*	-19	-2
CCOC(=O)C1CCCN(c2ncnc3c2cnn3-c2ccc(Cl)cc2)C1 (stereo not given)	-36	43	63*	13	-23	3
COc1ccc(-n2ncc3c(NCC(C)C)ncnc32)cc1	9	31	50*	7	12	10
Cn1c2ccccc2c2cc(/C=N/NC(=O)c3ccccc3F)ccc21	46	-76	-32	-4	17	2
CC(C)(C)OC(=O)N(Cc1ccccc1)Cc1cccc(OCc2cccc(NC(=O)c3ccccc3)c2)c1	.	-2	7	2	.	.
CC(C)C(=O)N1CCCC1(C)C(=O)Nc1ccc2c(c1)OCO2 (stereo not given)	.	-6	7	.	.	.
Cc1cc(C)cc(NC(=O)c2sc3nc4n(c(=O)c3c2C)CCC4)c1	27	-15	-17	-4	16	-4
COc1cc(/C=C2\CCC(C)C3=C(c4cc(OC)c(OC)c(OC)c4)C(C#N)=C(N)OC32)cc(OC)c1OC (stereo not given)	.	-2	28	0	.	.
COCC(C)Nc1ncnc2c1cnn2-c1ccc(Cl)cc1 (stereo not given)	6	40	57*	-14	-7	5
C#CCSc1nnc(-c2ccc(O)cc2)o1	27	-22	2	-7	17	2
COc1ccc(CCC(=O)N2CCN(S(=O)(=O)c3ccc(OC)c([N+](=O)[O-])c3)CC2)cc1	.	1	16	0	.	.
O=C(Cc1ccccc1)Nc1cc(Cl)ccc1Sc1ccccc1	58*	-7	-16	-31	29	2
Cc1c(C(=O)Nc2ccccc2)csc1-c1ccccc1	61*	-53	-21	-32	28	2
CC(On1c(-c2ccccc2)nc2ccc(Cl)cc21)C(=O)O (stereo not given)	27	-61	-23	-3	21	-1
O=C(Nc1ccccc1)c1cccc(NC(=O)c2ccco2)c1	-1	-3	101*	-1	-3	.
CCc1nc2c(OCC(=O)N3CCOCC3)cccn2c1N(C)C(=O)COc1ccccc1	.	-15	0	.	.	.
Cc1ccnc(N/C=C(/NC(=O)c2ccccc2)C(=O)N/N=C\c2ccc(F)cc2)n1	0	80*	101*	58*	-7	4
S=C(NNc1ccnc2cc(Cl)ccc12)Nc1ccccc1Cl	13	66*	64*	21	16	2
COc1ccc(NC(=O)C2CC(=O)N/C(=N/N=C/c3ccco3)S2)cc1 (stereo not given)	-5	-3	8	.	0	-8
O=C(O)CSc1c(Cl)c(=O)oc2ccc(Cl)cc12	.	-3	8	-12	.	.
O=C(CSc1nc2c(cnn2-c2ccc(F)cc2)c(=O)[nH]1)N1N=C(c2cccs2)CC1c1ccc(F)cc1 (stereo not given)	.	50*	57*	.	.	4
SMILES	HSF-1 act	TROY signal inh	TWEAK-Fn14 inh	LMP1 NFkB inh	HSF1 inhib	HSP90 refold inh
CC(C)CNC(=O)C1(C)CCCN1Cc1ccc(S(C)(=O)=O)cc1 (stereo not given)	.	4	-4	.	.	.
COc1ccc(C2=NN(C)C(=NCc3ccccc3)SC2)cc1	53*	-10	2	-4	22	-2
Cc1[nH]nc(NCCO)c1[N+](=O)[O-]	1	-1	10	6	1	-8
CC(NC(=O)/C(C#N)=C/c1ccc([N+](=O)[O-])o1)c1ccccc1 (stereo not given)	-66	5	5	-6	-62*	15
CCCC(C)(C)C(=O)N1CCC1(C)C(=O)Nc1ccc2c(c1)OCCO2 (stereo not given)	.	0	18	.	.	.
COc1ccccc1N(C(=O)CCl)c1cn(C(C)=O)c2ccccc12	-75	-13	73*	28	-76*	6
O=C1OCC/C1=C1/NCCNC1=O	.	-11	-3	-4	.	.
Nc1ncnc2c1ncn2[C@@H]1O[C@H](C(=O)Nc2cc(C(F)(F)F)cc(C(F)(F)F)c2)[C@@H](O)[C@H]1O	.	-5	-11	.	.	.
COc1cc(/C=C(/C#N)C(=O)c2c(C)[nH]c3ccccc23)ccc1OCC#N	68*	36	7	-7	42	5
CC1(C)COC(/C=C/c2ccc([N+](=O)[O-])cc2)=N1	118*	-66	62*	9	78	3
COc1ccc(C(=S)N2CCCCC2)cc1Br	-12	3	-13	4	-3	2
O=C(N/N=C/c1ccc(-c2ccccc2[N+](=O)[O-])o1)c1cncc(Br)c1	5	11	2	2	2	13
Cc1nc2ccccc2c2nc3ccccc3n12	20	-7	-13	-25	-8	1
CCn1c(=O)cc(SCC(=O)N2CCN(C3CCCCC3)CC2)c2ccccc21	62*	13	-22	-1	30	7
C/C(=N\NC(=O)c1cccc(N/N=C(\C)c2cc(O)ccc2O)c1)c1cc(O)ccc1O	64*	-35	-24	22	26	-2
O=C(NC(NC(=S)Nc1c(Cl)cc(Cl)cc1Cl)C(Cl)(Cl)Cl)OCc1ccccc1 (stereo not given)	15	37	38	12	5	-3
COc1ccc(S(=O)(=O)N2CCC(C(=O)NC3CC3)CC2)cc1OC	-26	-15	-8	67*	-9	2
CN1CCN(c2ncnc3c2ncn3[C@H]2CN(Cc3ccc(Cl)cc3)C[C@@H](CO)O2)CC1	.	-3	-16	.	.	.
COc1ccc(OC)c(/C=N\NC(=O)c2ccc(-c3ccccc3)cc2)c1	.	7	-14	6	.	1
COc1cc([N+](=O)[O-])c2ncsc2c1	-48	10	-3	-1	-40	-1
COc1cc(Cl)ccc1OC1(C)CCN(Cc2cccn2-c2nccs2)C1 (stereo not given)	.	-20	2	.	.	.
c1ccc(-c2csc(NNC3=NCCCCC3)n2)cc1	14	53*	41	-67	1	-1
CCOc1ccc(C2N(c3ccc(F)cc3)C(=O)C3CCCN32)cc1OC (stereo not given)	-65	0	-6	4	-52*	0
CCOC(=O)Nc1ccc2c(c1)Sc1ccccc1N2C(=O)CCN1CCOCC1	63*	-13	-7	-11	22	7
